Giardia killer = Small Molecules that selectively kill Giardia lamblia: qHTS | Giardia lamblia trophozoite viability | activity change, % at 7.66 µM, hits read low | 0.15% of 340,000 active | AID 540267, 2011; in the data active = activity change below about -80%; inconclusive = between about -30% and that limit;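 note: parasites exposed to compound for two days anaerobically before the ATP read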
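Giardia lamblia trophozoites (100 cells/well) were incubated with compounds for 48 h at 37 deg C under anaerobic conditions. Viability was read as ATP content by one-step luminescence after 15-30 min at room temperature.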
Chronic BCR inh = qHTS Assay to Find Inhibitors of Chronic Active B-Cell Receptor Signaling; 0.05% of 340,000 active; ABC-DLBCL IkBa-CBG/CBR reporter, luminescence ratio, 4 h; Potency, µM (top dose mostly 46.1 µM), most hits filed as inhibitors; active = well fitted inhibition curve with a large enough effect in the signal ratio, with a control signal flat, not every such curve was filed as active; inconclusive = small, poorly fitted or top-dose-only effect, or effect the other way, or a change in a side signal; the % refers to the signal ratio
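Cell line TMD8 (human ABC DLBCL), stably expressing tet-inducible CBG68-IkBa fusion and CBR; IMDM/0.5% FBS; cpd up to 46 uM; dox induction, 4 h, 37C/5% CO2; dual luminescence; green/red ratio; MG132 control.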
Gal4-VP16 FLuc = VP16 counterscreen qHTS for inhibitors of ROR gamma transcriptional activity. Drosophila S2 Gal4-VP16 UAS-luciferase, luminescence, 20 h. Potency, µM (top dose mostly 53.6 µM), usual class: inhibitors. 3.5% of 310,000 active. AID 2546, 2010;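 note: Gal4-VP16 expression switched on by copper sulfate through the metallothionein promoter; nearly all actives have a fitted effect of over 50% in size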
SW480 rereplic = A quantitative high throughput screen for small molecules that induce DNA re-replication in SW480 colon adenocarcinoma cells; 1.8% of 340,000 active; SW480 DNA re-replication, Hoechst DNA content imaging, 48 h; Potency, µM (series often up to 46.1 µM), most hits filed as activators; note: nearly all actives have a fitted effect of over 55% in size
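Image-based read-out: total Hoechst fluorescence of nuclei (405 nm excitation, 500-530 nm emission), with hits raising the fraction of high-intensity nuclei. SW480 colon cells incubated 48 hr with compounds at 37 C.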
RORg inh = qHTS for inhibitors of ROR gamma transcriptional activity | 5.4% of 310,000 active | AID 2551, 2010 | Drosophila S2 Gal4-RORgamma UAS-luciferase reporter, 20 h | Nuclear receptor ROR-gamma (Mus musculus), P51450 | Potency, µM (highest dose often 53.6 µM), hits mostly inhibitors; note: nearly all actives have a fitted effect of over 60% in size
Target sequence (P51450 whole entry, looked up, the tested form may be a part): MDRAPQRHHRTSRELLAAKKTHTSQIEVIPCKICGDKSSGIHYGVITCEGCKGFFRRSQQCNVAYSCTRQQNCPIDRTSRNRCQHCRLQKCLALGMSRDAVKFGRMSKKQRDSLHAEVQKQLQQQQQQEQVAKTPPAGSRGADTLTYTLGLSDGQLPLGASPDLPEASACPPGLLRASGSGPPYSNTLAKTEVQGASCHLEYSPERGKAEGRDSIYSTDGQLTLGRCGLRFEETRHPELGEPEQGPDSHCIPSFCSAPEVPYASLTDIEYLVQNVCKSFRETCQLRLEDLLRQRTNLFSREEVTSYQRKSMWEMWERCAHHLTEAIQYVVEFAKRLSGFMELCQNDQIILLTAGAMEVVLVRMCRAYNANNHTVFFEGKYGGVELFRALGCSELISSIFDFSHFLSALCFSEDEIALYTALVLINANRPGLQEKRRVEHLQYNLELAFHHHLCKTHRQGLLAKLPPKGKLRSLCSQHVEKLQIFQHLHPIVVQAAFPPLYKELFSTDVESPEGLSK
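ROR gamma transcriptional activity was tracked as Gal4-UAS luciferase output in stably transfected Drosophila Schneider cells, with compound added 1 hr before 700 uM copper sulfate induction and a 20 hr ambient-temperature incubation.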
MCF10A rerep = A quantitative high throughput screen for small molecules that induce DNA re-replication in MCF 10a normal breast cells | AID 624296, 2012 | Potency, µM (top dose mostly 46.1 µM), hits mostly activators | MCF 10A DNA re-replication, Hoechst nuclear intensity, 48 h | 2.9% of 350,000 active; note: nearly all actives have a fitted effect of over 50% in size
Numbers stand for hits; - = inactive; ? = inconclusive; . = no result given; ! = not active in a repeat; [ ] = remark or other dose. The list is not random: actives were taken first. Their share in the collection is about 8.3%. Unless noted, calls come from the whole dose curve; as a rule, active = well fitted curve in the direction sought with a large enough effect; inconclusive = small, poorly fitted or top-dose-only effect, or another doubt; inactive = no such curve, though single readings can be large; an effect the other way counts as inactive or inconclusive.

SMILES | Giardia killer | Chronic BCR inh | Gal4-VP16 FLuc | SW480 rereplic | RORg inh | MCF10A rerep
Fc1ccc(-c2nnc(NC3=NCCCCC3)o2)cc1 | ? | ? | ? | - | 2.8µM | -
CC1CCC2(CC1)NC(=O)c1ccccc1O2 (configuration not stated) | - | ? | - | - | - | -
COCc1cc(C)nc2sc(C(=O)N3CCCCC3)c(N)c12 | - | - | - | - | - | -
CCNC(=O)/C=C/c1cccc(Br)c1 | . | . | - | - | - | -
CC1(C)NC(=O)N(CC(=O)OCc2cc(=O)n3cc(Br)ccc3n2)C1=O | - | - | - | - | - | -
COc1ccc(C2CCCCCN2C(=O)C2CCN(S(=O)(=O)c3cccc(C(C)=O)c3)CC2)cc1 (configuration not stated) | - | . | . | ? | . | -
COc1ccc(NC(=O)CN2CCCC2c2cccs2)cc1S(=O)(=O)N1CCCCC1 (configuration not stated) | - | ? | . | - | . | -
O=C(CCl)N1N=C(c2ccco2)CC1c1cccs1 (configuration not stated) | - | ? | 16µM | 3.3µM | 10µM | 21µM
Cc1c(C(=O)N(C)C)sc2c1c(=O)n(-c1ccc(F)cc1)c(=O)n2Cc1ccccc1C#N | . | - | . | . | . | .
Cc1ccc(C2=NC(C(F)(F)F)(C(F)(F)F)c3c(n(-c4ccc(F)cc4)c(=O)[nH]c3=O)N2)cc1 | - | ? | - | ? | ? | ?
COc1ccc2[nH]cc(C(=O)CN3CC(C)CC(C)C3)c2c1 (configuration not stated) | - | - | - | - | - | -
CC(C)=CCC/C(C)=C/CO/N=C1/C[C@@H](O)[C@@H](O)[C@@H]2[C@@H]3C(=O)N(C4CCCCC4)C(=O)[C@H]3CC[C@H]12 | . | . | -[10 µM] | . | -[10 µM] | .
Cc1ccccc1-c1n[nH]c(=S)n1/N=C/C=C/c1ccco1 | - | ? | - | - | 2.5µM | ?
O=C(COC(=O)c1cccc(O)c1)Nc1ccc(S(=O)(=O)N2CCOCC2)cc1 | - | - | . | - | . | -
CCCCOc1ccccc1NC(=O)C=C(C)C | - | - | - | - | - | -
Cn1cc(/C=N/n2cnc3scc(-c4ccc(Cl)cc4)c3c2=O)c2ccccc21 | - | 3.5µM | - | 0.58µM | - | 0.33µM
Clc1ccc(-c2csc(NNC3=NCCCCC3)n2)cc1 | - | - | ? | - | 5.6µM | -
CN1C(=O)[C@H](Cc2ccc([N+](=O)[O-])cc2)NC1=S | - | ? | ? | - | ? | -
COc1ccccc1NC(=O)C(C)OC(=O)CC1CCCCC1 (configuration not stated) | - | - | . | - | . | -
COc1ccc(C#Cc2c(-c3ccsc3)oc3ccc(N4CCOCC4)cc23)cc1 | - | . | . | - | . | 16µM
S=C(Nc1ccc(Cl)cc1)Nc1ccc2c(c1)OCCO2 | - | - | ? | 5.17µM | ? | -
CN(CCN(C)c1nc(-c2cccs2)nc2ccccc12)C(=O)OC(C)(C)C | - | . | . | . | . | .
Cc1cccc(C)c1NC(=S)N/N=C/c1c(Cl)cccc1Cl | - | - | 2.5µM | - | 0.5µM | -
CC(C)NC(=S)N=Nc1c(O)[nH]c2ccc([N+](=O)[O-])cc12 | ? | ? | - | - | - | -
CCOC(=O)N1CCN(C(=O)c2ccc3c(c2)N(C)C(=O)/C(=C\c2ccc(OCC)c(OC)c2)S3)CC1 | - | ? | - | 10µM | - | ?
SMILES | Giardia killer | Chronic BCR inh | Gal4-VP16 FLuc | SW480 rereplic | RORg inh | MCF10A rerep
CS(=O)(=O)N1CCCC(C(=O)Nc2c(F)cccc2F)C1 (configuration not stated) | - | - | - | - | -[1.91 µM] | ?
Cn1c(=O)c2c(nc(NCc3ccco3)n2Cc2ccc(Cl)cc2Cl)n(C)c1=O | - | - | 6.31µM | - | ? | -
CC(/C=N/NC(=O)c1nn(C)c(C)c1Br)=C\c1ccccc1 | - | ? | ? | - | 0.159µM | -
CC1CCCCC1Nc1ncnc2sccc12 (configuration not stated) | - | ? | ? | - | ? | -
CCN(C[C@H]1N[C@@](Cc2ccccc2)(C(=O)OC)[C@H]2C(=O)N(C)C(=O)[C@@H]12)C(=O)c1ccc(F)cc1 | - | - | . | -[9.22 µM] | . | 0.82µM
Cc1cccc(NC(=S)N(CCCN2CCOCC2)C(C)c2cc3ccccc3o2)c1C (configuration not stated) | - | - | ? | - | 10µM | -
COc1ccccc1OCC(=O)NCCS(=O)(=O)N1CCN(c2ccccc2)CC1 | - | - | . | ? | . | -
CC1(C)CC(NC(=O)c2cc(COc3cccc(C(F)(F)F)c3)on2)CCO1 (configuration not stated) | - | - | - | - | ? | -
CCOC(=O)c1c(C)c(C(=O)NCc2ccc3c(c2)OCO3)c(C)n1CC | - | - | - | - | - | -
O=C1C=C(c2ccccc2)C[C@H](c2cccs2)[C@H]1n1nnc([N+](=O)[O-])n1 | - | ? | ? | 2.1µM | ? | ?
COc1cc(/C=N\NC(=O)C(C)(C)O)ccc1OC/C=C/c1ccccc1 | - | - | ? | ? | 35µM | -
Oc1ccc(C2C=C(c3ccc(F)cc3)Nc3ncnn32)cc1 (configuration not stated) | - | ? | - | 10µM | - | -
Cc1ccc(C)c(NC(=S)N2CCC(c3nc4ccccc4s3)CC2)c1 | - | ? | 6.3µM | - | 2.8µM | -
CC1CCC/C(=N\NC(=S)Nc2ccccc2)C1 (configuration not stated) | - | - | ? | - | 7.9µM | -
CC/C(=C(\c1ccccc1)c1ccc(OCCN(C)C)cc1)c1ccccc1 | - | ? | 32µM! | 1.3µM! | 10µM! | ?
CCOC(=O)Cc1csc(SCC(=O)c2c(N)n(CC(C)C)c(=O)n(C)c2=O)n1 | - | - | 10µM | - | ? | ?
CC(=O)Nc1ccc(NC(=O)CCNS(=O)(=O)c2cccc3nsnc23)cc1 | - | - | - | - | - | ?
Cc1csc(NC(=O)C2CC(=O)N(c3ccc4c(c3)OCCO4)C2)n1 (configuration not stated) | - | - | . | - | . | -
O=C(NC(=S)Nc1ccc2c(c1)OCO2)c1ccc(Cl)cc1 | - | - | 5.62µM | - | 5.01µM | -
CC(=O)c1ccc(N2CCN(C(=O)CCN3C(=S)NC(C)(C)CC3C)CC2)cc1 (configuration not stated) | - | - | - | - | ? | -
O=C(N/N=C/c1ccc([N+](=O)[O-])o1)C1CCCC1 | -93.5 | ? | - | - | - | -
O=[N+]([O-])c1ccccc1N/N=C\c1ccccc1F | - | - | - | 21µM | - | -
Cc1ccc2[nH]c(=S)cc(C)c2c1 | - | - | ? | - | 15.8µM | -
NC(=O)NC(=O)C(c1ccccc1)N1CCN(S(=O)(=O)c2ccc(Br)s2)CC1 (configuration not stated) | - | ? | . | - | . | -
COc1ccc(-c2nc3ccc(NC(=O)CO)cc3c(=O)n2Cc2cccc(Cl)c2)cc1COc1ccc(NC(C)=O)cc1 | - | . | . | . | . | .
COCc1cc(C)nc2sc(C(=O)Nc3nccs3)c(N)c12 | - | - | - | - | ? | 16µM
